miR-21 reporter – qHTS Assay for Modulators of miRNAs and/orActivators of miR-21; HeLa miR-21 FLuc reporter, luciferase, 48 h; Potency, µM (doses to about 38.3 µM), without a hit: top-dose activity change, positive = activation, most hits filed as activators; 340,000 tested, under 10 active;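 further: % of control where 0% means no effect; miR-21 action dims this reporter so a rising signal means less miR-21 action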
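Using DMEM plus 10% FBS, HeLa miR-21-FLuc cells are incubated with test compounds (final up to about 40uM) for 48 hours; firefly luciferase signal is then imaged following reagent-mediated lysis.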
LMNA splice mod – qHTS Assay for Modulators of Lamin A Splicing. HeLa LMNA splicing GFP/RFP minigene ratio, 48 h. Potency, µM (series often up to 46.1 µM), inactives show top-dose ratio change, negative = inhibition, actives largely listed as inhibitors. actives 0.01% (n = 200,000); active means well fitted inhibition curve with a large enough effect in the signal ratio, with a control signal flat, not every such curve was filed as active; inconclusive means small, poorly fitted or top-dose-only effect, or effect the other way, or a change in a side signal; the % refers to the signal ratio; further: potency means the concentration at half of the fitted maximal effect; on the % scale 0 is the no-effect control and ±100 the full control effect
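S3 HeLa stable clones carrying a lamin A-EGFP splicing minigene plus DsRed2 were seeded at 600 cells/well in Opti-MEM with 2% FBS, pin-dosed and incubated 48 h at 37°C. Acumen cytometry (488 nm) gave the GFP/RFP total-intensity ratio.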
KDM4E inh – qHTS Assay for Inhibitors of Human Jumonji Domain Containing 2E (JMJD2E). Lysine-specific demethylase 4E (Homo sapiens), B2RXH2. JMJD2E catalytic domain, FDH-coupled NADH fluorescence (FDH is formaldehyde dehydrogenase). Potency, µM (titrated, usually from 57.1 µM), without a hit: at the top dose activity change, negative = inhibition, hits mostly inhibitors. actives 1.6% (n = 230,000). AID 2147, 2009; active means well fitted inhibition curve with a large enough effect, not every such curve was filed as active; inconclusive means small, poorly fitted or top-dose-only effect, or another doubt; inactive means no such curve, though single readings can be large or run the other way;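 further: potency means the concentration at half of the fitted maximal effect; 0% = wells with enzyme and -100% = buffer wells without enzyme; nearly all actives have a fitted effect of over 50% in size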
Target sequence (B2RXH2 1-337 limits assumed): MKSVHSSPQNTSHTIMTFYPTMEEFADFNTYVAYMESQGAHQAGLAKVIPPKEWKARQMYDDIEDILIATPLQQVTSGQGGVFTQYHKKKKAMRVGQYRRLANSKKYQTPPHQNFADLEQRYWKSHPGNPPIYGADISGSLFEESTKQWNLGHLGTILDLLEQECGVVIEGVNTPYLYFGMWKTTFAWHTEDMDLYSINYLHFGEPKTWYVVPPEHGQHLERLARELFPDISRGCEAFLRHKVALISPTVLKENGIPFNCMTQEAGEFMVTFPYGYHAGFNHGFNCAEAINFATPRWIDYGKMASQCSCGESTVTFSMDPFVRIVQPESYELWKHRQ
ALDH1A1 inh – qHTS Assay for Inhibitors of Aldehyde Dehydrogenase 1 (ALDH1A1) | actives 7.3% (n = 220,000) | AID 1030, 2008 | Potency, µM (titrated, usually from 75.3 µM), for the others: at the top dose activity, negative = inhibition, most hits filed as inhibitors | Purified ALDH1A1, NADH fluorescence, propionaldehyde substrate; active means well fitted inhibition curve with a large enough effect, not every such curve was filed as active; inconclusive means small, poorly fitted or top-dose-only effect, or another doubt; inactive means no such curve, though single readings can be large or run the other way;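 further: potency means the concentration at half of the fitted maximal effect; plate controls were no enzyme wells and a reference inhibitor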
Sfp inh – qHTS Assay for Inhibitors of Bacillus subtilis Sfp phosphopantetheinyl transferase (PPTase) | 4'-phosphopantetheinyl transferase ffp (Bacillus subtilis), Q9F4F7 | Biochemical Sfp PPTase activity, qHTS | Potency, µM, for inactives: largest response in the series, negative = inhibition, hits mostly inhibitors | actives 3.5% (n = 310,000);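 further: the enzyme is Sfp with the accession as filed and its product quenches rhodamine fluorescence; potency means the concentration at half of the fitted maximal effect; 0% = enzyme reaction without inhibitor and -100% = no enzyme wells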
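Buffer: 50 mM Hepes-Na pH 7.6, 10 mM MgCl2, 0.01% Nonidet P-40, 0.01% BSA. Enzyme 15 nM, pre-exposed to compound 15 min; substrates then added and fluorescence change tracked over 30 min.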
G9a inh – qHTS Assay for Inhibitors of Histone Lysine Methyltransferase G9a | Histone-lysine N-methyltransferase EHMT2 (Homo sapiens), Q96KQ7 | G9a H3K9 monomethylation, AlphaScreen, 2 h | Potency, µM (highest dose often 102 µM), without a hit: at the highest dose activity, negative = inhibition, usual class: inhibitors | actives 8.8% (n = 350,000); further: potency means the concentration at half of the fitted maximal effect; on the % scale 0 is the no-effect control and ±100 the full control effect; nearly all actives have a fitted effect of over 75% in size
Target sequence (Q96KQ7 913-1193 limits assumed): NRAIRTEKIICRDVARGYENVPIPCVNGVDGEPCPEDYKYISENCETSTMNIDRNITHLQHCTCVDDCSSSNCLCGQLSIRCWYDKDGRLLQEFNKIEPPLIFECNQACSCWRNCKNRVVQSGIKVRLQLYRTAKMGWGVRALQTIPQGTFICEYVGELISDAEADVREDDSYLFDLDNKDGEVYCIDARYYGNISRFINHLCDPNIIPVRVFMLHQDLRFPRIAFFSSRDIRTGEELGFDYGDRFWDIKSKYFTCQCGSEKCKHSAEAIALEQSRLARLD
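AlphaScreen detection with an anti-monomethyl H3K9 antibody quantified product after a 2 h room-temperature reaction containing 500 nM biotinylated H3K9 peptide, 20 µM SAM and 20 nM enzyme, which had been preincubated 15 min with compound.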
* hit, by the source's call; ? = inconclusive; / = not tested or not shown; [ ] = another dose, or the depositor's remark. Only some compounds are listed: those with a hit (about 13% of all), similar ones and a draw of the others. Unless noted, the call rests on the fitted dose curve; in most records, active means well fitted curve in the direction sought with a large enough effect; inconclusive means small, poorly fitted or top-dose-only effect, or another doubt; inactive means no such curve, though single readings can be large; an effect the other way counts as inactive or inconclusive.

SMILES	miR-21 reporter	LMNA splice mod	KDM4E inh	ALDH1A1 inh	Sfp inh	G9a inh
COc1cccc(CSc2nc3n(n2)C(c2cccs2)C(C(=O)Nc2ccccc2C)=C(C)N3)c1 (configuration not stated)	3%	?	/	/	/	5%[59 µM]
COc1ccc(CNC(=O)COC(=O)CC2CC3CCC2C3)cc1OC (configuration not stated)	-5%	?	1%	4%	-9%	?
Cc1nc2ccccc2c(C)c1C(=O)c1ccccc1	2%	-36%[46 µM]	4%	5%	13%	50µM*
CCn1c(SCC(=O)Nc2sc3c(c2C#N)CCCC3)nnc1-c1ccco1	6%	1%	-6%	10%	-28%	?
S=c1[nH]c(-c2ccccc2)cn1/N=C/c1ccc(Br)cc1	2%	/	?	-4%	11%	13µM*
Cc1ccc([C@H]2C(C#N)=C(N)Oc3cc(C)oc(=O)c32)o1	8%	/	?	?	5%	?
Cc1nnc(N2CCC(C(=O)N3CCCCC3)CC2)c2nn(-c3ccccc3)c(C)c12	-3%	/	/	/	/	-10%[59 µM]
O=c1c2ccccc2cnn1Cc1n[nH]c(=S)n1-c1ccccc1Cl	7%	-3%	-4%	32µM*	-25%	4.5µM*
Cc1ccc(-c2noc(C3CCCN(C(=O)C4CCCCC4)C3)n2)o1 (configuration not stated)	-25%	-2%	-10%	?	?	11µM*
CCN(CCNC(=O)c1ccc(C#N)cc1)c1cccc(C)c1	-4%	/	/	/	15%	13µM*
OCCN1CCN(CCCN2c3ccccc3Sc3ccc(Cl)cc32)CC1	?	?	-7%	-3%	?	3%[12.7 µM]
COc1ccc(Br)cc1C1Nc2cccc3cccc(c23)N1	18%	/	/	/	-16%	-6%[0.501 µM]
CSc1ccccc1C(=O)Nc1ccccc1C	-3%	/	0%	-2%	6%	/
O=C(N/N=C/C=C/c1ccccc1)c1ccncc1	0%	-8%	-1%	2%	28%	42%[59 µM]
Cc1cc(/C=N/N2CCN(C)CC2)c(C)n1-c1ccc(Cl)cc1	1%	/	?	?	-17%	45µM*
[O-]/C(=C(\C(=S)Nc1ccccc1F)[n+]1ccccc1)c1ccc(-c2ccccc2)cc1	-21%	-17%[46 µM]	?	18µM*	18µM*	32µM*
Nc1nnc(CC(=O)N/N=C/c2ccc(-c3cccc(C(=O)O)c3)o2)s1	-39%	/	?	/	40µM*	?
OC1(c2ccccc2Cl)NN=C2CCCCCN21 (configuration not stated)	5%	/	8%	2%	1%	79µM*
Clc1ccc(OCCOCCNCc2ccccc2)cc1Cl	1%	/	/	/	-30%	/
COc1ccccc1N1CCN(S(=O)(=O)c2c(C)[nH]c(=O)[nH]c2=O)CC1	-2%	/	0%	5%	19%	-5%
CCOc1ccc(NC(=O)CN2CCN(C3c4ccccc4-c4ccccc43)CC2)cc1	2%	-4%	-3%	11µM*	18%	?
COc1cccc(C(=O)Oc2cc3c4c(c2)C(C)=CC(C)(C)N4C(=O)C3=O)c1	12%	?	2%	8.9µM*	6%	8.9µM*
C=CC1=C(C)C2=NC1=CC1=NC(=CC3=NC(=CC4=NC(=C2)C(C)=C4CCC(=O)O)C(CCC(=O)O)=C3C)C(C=C)=C1C.[Zn]	/	/	?	?	4.5µM*	/
O=C(C[n+]1cc(Br)cc(Br)c1)c1ccc(-c2ccccc2)cc1	-6%	/	/	/	-4%	25µM*
CN(C(=O)c1ccc2c(c1)N(Cc1ccc(F)cc1)C(=O)c1ccccc1S2(=O)=O)C1CCCCC1	18%	/	/	/	/	-33%[59 µM]
SMILES	miR-21 reporter	LMNA splice mod	KDM4E inh	ALDH1A1 inh	Sfp inh	G9a inh
CN(C)/N=C/c1ccc(Sc2ccccc2[N+](=O)[O-])o1	-5%	?	-3%	?	-3%	25µM*
CCCCCOCC1CC(C/C(C)=N/Nc2nc(-c3ccccc3)cs2)C(=O)O1 (configuration not stated)	-24%	4%	0%	25µM*	71µM*	40µM*
CN1CCN(C(=S)NC(=O)c2ccc(S(=O)(=O)N3CCOCC3)cc2)CC1	-1%	-2%[46 µM]	-5%	9.5µM*	45µM*	?
CC(=O)n1cc(CO)c2ccccc21	1%	/	/	/	23%	7%[12.7 µM]
CC(C)C(NS(=O)(=O)c1ccc2c(c1)oc(=O)n2C)C(=O)NCCc1ccc(Cl)cc1 (configuration not stated)	1%	/	/	/	/	7%[59 µM]
COc1ccc(CNC(=S)NC(C)CCc2ccccc2)cc1 (configuration not stated)	-1%	-24%[46 µM]	-2%	6.3µM*	3%	?
CCOC(=O)c1cc2c(C)n(-c3ccc(OCC)cc3)c(C)c2ccc1=O	10%	4%	?	?	79µM*	/
CN(C)/N=C/c1ccc([N+](=O)[O-])cc1[N+](=O)[O-]	3%	/	0%	?	56µM*	11µM*
CCN(CC)CCCNC(=O)c1ccc2c(c1)sc1nc(-c3ccc(C)cc3)cn12	1%	?	/	/	/	11µM*
O=C(Cc1ccc(F)cc1)Nc1ccc(S(=O)(=O)N2CCCCC2)cc1	7%	12%[46 µM]	-9%	?	6%	12%
CCc1nnc(NC(=O)CSc2nnc(-c3ccccc3O)n2CC)s1	0%	6%	-1%	1%	-1%	?
CC(=O)c1sc(C(=O)O)c(-c2ccco2)c1-c1ccco1	7%	/	-2%	3%	18µM*	/
COc1ccccc1NC(=O)COc1ccc(C(=O)NC2CCCc3ccccc32)cc1OC (configuration not stated)	3%	/	-1%	1%	10%	/
CO[C@H]1COC(=O)[C@H]2CCCN2C(=O)[C@@H](C)COC(=O)C/C=C\[C@@H]1C	/	/	/	21%[13.5 µM]	11%	/

Bioassay records (PubChem BioAssay)
